In PubChem BioAssay:
Potency and affinity values are given separately. Inconclusive results are not listed. Values without a mark were called inactive.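 How the source made its calls: active means signal-lowering compounds whose fitted half-maximal concentration is at or below twice the top tested dose in every run; inconclusive means runs disagree, flat 30 to 70% inhibition, or poor curve fit; inactive means the rest.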

Assay: CMV-driven luciferase expression suppression in HEK293 – cell-based, luminescence, dry powder, counter-screen for Pax8 inhibitor project, dose response (AID 743020);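 further: HEK293 cells stably expressing the CMV luciferase reporter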
Details: HEK293 CMV-luciferase reporter, SteadyGlo luminescence, 24 h; series mostly up to 35 µM; activity change, negative = inhibition: at the top concentration

First: O=C1C=CC(=O)c2c(O)c(N3CCN(CCOCCO)CC3)c(Br)c(O)c21
Second: CS(=O)(=O)c1ccc(C(=O)OCC(=O)N2CCN(CCC3CCCCC3)CC2)cc1[N+](=O)[O-]
The “activity change, negative = inhibition” value of the first is lower: -23.1% for the first, -14% for the second.

Compared with `O=C(C[C@@H]1C/C=C/CC[C@H](Cc2ccc(F)cc2)C(=O)OC[C@@H](Cc2ccccc2)NC1=O)N[C@H](CO)Cc1ccccc1`, `COc1ccccc1-c1ccc(OCCCN2CCC(C(O)(c3ccccc3)c3ccccc3)CC2)cc1` is lower in “activity change, negative = inhibition” value: 4.31% for the first, 1.56% for the second.

First: Cc1ccc2c(CC(=O)OCC(=O)Nc3ccc(Cl)cn3)coc2c1
Second: COc1ccccc1C(=O)Nc1nc2ccccc2s1
The “activity change, negative = inhibition” value of the first is lower: 0.912% for the first, 210% for the second.

Compared with `CCSc1ccc(-c2cc(NC=O)c3ncc(-c4cccc(C(=O)NCCN(C)C)c4)n3c2)cc1`, `CCN1CCN(Cc2ccc(NC(=O)c3cc(NC(=O)c4cncc(-c5ccc(C#N)cc5)c4)cc(OC)c3)cc2C(F)(F)F)CC1` is lower in “activity change, negative = inhibition” value: 240% for the first, -8.57% for the second.

First: COc1ccc(C(=O)NNC(=O)c2ccccn2)cc1
Second: COc1ccc(/C=C/c2nc3ccccc3n2C)cc1
The “activity change, negative = inhibition” value of the first is lower: -16.7% for the first, 7.18% for the second.

Compared with `COc1cccc(/C=N/Nc2cc(C)nc(-c3ccccc3O)n2)c1O`, `Cc1cc(N/N=C/c2ccc(O)c(C)c2O)nc(-c2ccccc2O)n1` is higher in “activity change, negative = inhibition” value: -33.2% for the first, 134% for the second.

Going from `C#CCN(C[C@@H]1[C@@H](OC(=O)NCCCCCC)[C@@H](OC(=O)NCCCCCC)Cn2c(=O)ccc(=O)n21)S(=O)(=O)c1ccc(C)cc1` to `CN(C[C@H]1N[C@@H](CO)[C@@H]1c1ccc(C2=CCCC2)cc1)C(=O)c1ccncc1`, the “activity change, negative = inhibition” value rises from -14.6% to 58%.

Going from `COC(=O)C1=C(SC)N(c2ccccc2)C(c2ccccc2)CC1=O` (stereo not given) to `O=C(NC1=CC(=O)c2ccccc2C1=O)c1ccccc1`, the “activity change, negative = inhibition” value falls from 7.57% to 3.63%.

Going from `C=C1CCc2c([nH]c3ccc(OCC(C)C)cc23)C1=O` to `CC(C)CN1CCN(C(=O)COC(=O)c2ccc(S(C)(=O)=O)c([N+](=O)[O-])c2)CC1`, the “activity change, negative = inhibition” value falls from -0.787% to -19.6%.

First: COc1cccc(/C=N/Nc2ccc(C(=O)O)cc2)c1O
Second: O=C(O)c1ccc(N/N=C/c2ccc3nccnc3c2)cc1
The “activity change, negative = inhibition” value of the first is higher: 0.189% for the first, -20% for the second.

Compared with `C[C@H](CO)N1C[C@H](C)[C@@H](CN(C)C(=O)Nc2ccc3c(c2)OCO3)Oc2cc(C#Cc3ccncc3)ccc2S1(=O)=O`, `COc1ccccc1C#Cc1ccc([C@H]2[C@@H](CO)N(C(=O)C3CCCCC3)[C@H]2C#N)cc1` is higher in “activity change, negative = inhibition” value: -24.4% for the first, 81.7% for the second.

Going from `COc1ccc(C(C(=O)NC2CCCCC2)N(C(=O)CCl)c2cccc(Cl)c2)cc1` (stereo not given) to `O=C(NC1CCCCC1)C(c1cccnc1)N(C(=O)CCl)c1ccccc1Cl` (stereo not given), the “activity change, negative = inhibition” value falls from 109% to -26.7%.

Going from `O=C(OCc1ccccc1)N(CCCCN(CCCNCc1ccccc1)C(=O)OCc1ccccc1)CCCNCc1ccccc1` to `CCOc1ccccc1NC(=O)c1nc(S(=O)(=O)Cc2ccccc2)ncc1Cl`, the “activity change, negative = inhibition” value rises from -35.7% to 4.5%.

First: CC1(C)CC(=O)C=C(C#CC2(O)CCCCC2)C1
Second: COc1cccc(/C=C2/Sc3ccc(C(=O)NCCN4CCCCCC4)cc3NC2=O)c1
The “activity change, negative = inhibition” value of the first is lower: -7.18% for the first, 17.2% for the second.

Compared with `COC(=O)C1=C(C)N(Cc2cccc(C(F)(F)F)c2)C(=NCC2CC2)NC1c1cccc(C(F)(F)F)c1` (stereo not given), `Cc1cccc(N(Cc2ccccc2)C(=O)CCl)c1` is higher in “activity change, negative = inhibition” value: -25.4% for the first, 5.11% for the second.

Going from `CCC(OC(=O)c1ccc(S(C)(=O)=O)c([N+](=O)[O-])c1)C(=O)NC1C2CC3CC(C2)CC1C3` (stereo not given) to `CC(C)N(CC(=O)Nc1ccc(Cl)cc1C(F)(F)F)C(=O)CCl`, the “activity change, negative = inhibition” value rises from -29.4% to 3.35%.

Compared with `COc1cc(OC)nc(-n2ncc(Br)c(Br)c2=O)n1`, `Cc1nn(-c2nc3ccccc3[nH]2)c(=O)c2ccccc12` is higher in “activity change, negative = inhibition” value: -26.5% for the first, 42.6% for the second.

Compared with `O=C(Nc1cccc(NC(=O)c2ccc([N+](=O)[O-])o2)c1)c1ccco1`, `C=C1CC(Cn2cc(Br)c(=O)[nH]c2=O)(c2ccc(-c3ccccc3)cc2)OC1=O` (stereo not given) is lower in “activity change, negative = inhibition” value: 5.65% for the first, -1.81% for the second.

First: O=S(=O)(c1ccc2c(c1)C(=NO)c1cc(S(=O)(=O)N3CCCCC3)ccc1-2)N1CCCCC1
Second: CC[C@@H](C(=O)[C@@H](C)[C@@H](O)[C@H](C)CCc1ccc(C)c(O)c1C(=O)O)[C@H]1O[C@](CC)([C@H]2CC[C@](O)(CC)[C@H](C)O2)C[C@@H]1C
The “activity change, negative = inhibition” value of the first is higher: -33% for the first, -36.7% for the second.

With `CN(C[C@H]1N[C@@H](CO)[C@@H]1c1ccc(C2=CCCC2)cc1)C(=O)c1ccc(F)cc1` the activity change, negative = inhibition was 0.4% [at 8 µM].

With `COc1ccc(C(C(=O)NC2CCCCC2)N(C(=O)CCl)c2ccc(C)cc2)cc1` (stereo not given) the “activity change, negative = inhibition” value was 0.855% [at 16 µM].
